# Potency and affinity values are given separately. Active and inactive are the calls of the source.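 Rule for the calls: active = fitted half-maximal dose no more than twice the top valid tested dose, for compounds that lower signal; inconclusive = fit invalid, or curve flat with activity between -70 and -30; inactive = potency past limit, curve flat within ±30, or signal increasing.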
# Molecular target: NAD-dependent protein deacylase sirtuin-5, mitochondrial (Homo sapiens) (UniProt Q9NXA8)
# Assay: blockers of sirtuin-5 peptide desuccinylation – biochemical, fluorescence imaging, cherry-pick, set 6, dose response (AID 720597);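 note: lower AMC signal can also come from blocking the trypsin step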
# Conditions: Purified SirT5, succinyl-peptide-AMC/trypsin fluorescence; series mostly up to 15 µM
# NAD-dependent protein deacylase sirtuin-5, mitochondrial (Homo sapiens), sequence (Q9NXA8 whole entry, looked up): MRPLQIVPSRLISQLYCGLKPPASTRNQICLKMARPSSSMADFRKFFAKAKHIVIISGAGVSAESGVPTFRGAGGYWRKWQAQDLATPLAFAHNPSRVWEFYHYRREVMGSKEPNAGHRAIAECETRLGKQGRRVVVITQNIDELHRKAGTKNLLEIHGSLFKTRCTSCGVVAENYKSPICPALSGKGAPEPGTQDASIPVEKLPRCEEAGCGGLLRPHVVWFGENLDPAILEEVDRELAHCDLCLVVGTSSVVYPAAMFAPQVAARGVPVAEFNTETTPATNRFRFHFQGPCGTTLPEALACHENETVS
row,Structure (SMILES),outcome
1,COc1ccccc1NC(=O)Nc1ccc2c(c1)C(=O)N(C)C[C@H](OC)[C@H](C)CN[C@@H](C)CO2,inactive
2,COc1ccc(C#Cc2ccc([C@H]3[C@@H](CO)N4C(=O)CN(C(=O)c5cccnc5)C[C@H]34)cc2)cc1,inactive
3,C[C@@H]1CN([C@@H](C)CO)C(=O)c2cc(NC(=O)Nc3ccc(F)cc3)ccc2O[C@@H]1CN(C)S(=O)(=O)c1ccc(Cl)cc1,inactive
4,C[C@@H]1CN([C@@H](C)CO)C(=O)c2cc(-c3cccc(F)c3)cnc2O[C@H]1CN(C)C,inactive
5,CC(=O)N(C)C[C@H]1Oc2ncc(-c3cccc(F)c3)cc2C(=O)N([C@@H](C)CO)C[C@H]1C,inactive
6,Cc1ccc(S(=O)(=O)N(C)C[C@@H]2OCc3ccccc3-c3c(n(C)c4ccccc34)C(=O)N([C@H](C)CO)C[C@@H]2C)cc1,inactive
7,C[C@@H]1CN([C@H](C)CO)C(=O)Cc2cc(NS(=O)(=O)c3ccc(F)cc3)ccc2O[C@H]1CN(C)Cc1ccc(C(F)(F)F)cc1,inactive
8,CCCC(=O)Nc1ccc2c(c1)OC[C@@H](C)N(Cc1ccccc1)C[C@@H](C)[C@@H](OC)CN(C)C2=O,inactive
9,C[C@@H]1CN([C@H](C)CO)C(=O)c2cccc(NC(=O)CCCCCC(=O)Nc3ccccc3N)c2O[C@H]1CN(C)Cc1ccc(Oc2ccccc2)cc1,inactive
10,O=S(=O)(c1ccc(F)cc1)N1CCCCN2[C@H](CO)[C@H](c3ccc(C#CC4CCCC4)cc3)[C@H]2C1,inactive
11,COc1cccc(CN2[C@H](CO)[C@@H](c3ccccc3)C23CN(C(=O)C2CCC2)C3)c1,inactive
12,COc1ccc(S(=O)(=O)Nc2ccc3c(c2)C(=O)N([C@H](C)CO)C[C@@H](C)[C@@H](CN(C)S(=O)(=O)c2ccccc2)OCCCC[C@@H](C)O3)cc1,inactive
13,O=C(NC1CCCCC1)[C@@H]1[C@@H](CO)[C@@H]2Cn3c(cccc3=O)[C@H]1N2CC1CCCCC1,inactive
14,C[C@H](CO)N1C[C@H](C)[C@H](CN(C)Cc2cccc(F)c2)Oc2ncc(C#C[C@@H](C)O)cc2C1=O,inactive
15,C[C@H]1CN([C@@H](C)CO)S(=O)(=O)c2ccc(C#CC(C)(C)O)cc2O[C@@H]1CN(C)Cc1ccc(-c2ccccc2)cc1,inactive
16,C[C@H](CO)N1C[C@H](C)[C@@H](CN(C)C(=O)Cc2ccccc2)OCc2ccccc2-c2c(n(C)c3ccccc23)C1=O,inactive
17,COc1cccc(NC(=O)N2CC(=O)N3[C@H](CO)[C@@H](c4ccc(C#CCC5CCCC5)cc4)[C@H]3C2)c1,inactive
18,C[C@@H]1CN([C@@H](C)CO)C(=O)c2cc(NS(=O)(=O)c3cccs3)ccc2O[C@@H](C)CCCCO[C@@H]1CN(C)Cc1ccc(C(F)(F)F)cc1,inactive
19,COc1ccc(S(=O)(=O)Nc2ccc3c(c2)C(=O)N([C@H](C)CO)C[C@H](C)[C@@H](CN(C)Cc2ccc(Oc4ccccc4)cc2)O3)cc1,inactive
20,O=C(C[C@@H]1C[C@H]2c3cc(NC(=O)c4ccc5c(c4)OCO5)ccc3O[C@H]2[C@H](CO)O1)NCc1ccc(Oc2ccccc2)cc1,inactive
21,C[C@H](CO)N1C[C@H](C)[C@H](CN(C)Cc2ccc(-c3ccccc3)cc2)Oc2cc(C#CC(C)(C)O)ccc2S1(=O)=O,inactive
22,C[C@@H]1CN([C@@H](C)CO)C(=O)Cc2cc(NC(=O)Nc3ccc4c(c3)OCO4)ccc2O[C@@H]1CN(C)CC1CCCCC1,inactive
23,CO[C@H]1CN(C)C(=O)c2cc(NC(=O)c3ccccc3F)ccc2OC[C@H](C)NC[C@@H]1C,inactive
24,CCCC(=O)Nc1ccc2c(c1)OC[C@H](C)N(Cc1ccccc1)C[C@H](C)[C@H](OC)CN(C)C2=O,inactive
25,CCCNC(=O)N1[C@H](CO)[C@@H](c2ccccc2)C12CN(C(=O)CC1CC1)C2,inactive
26,CC(C)NC(=O)N[C@H]1CC[C@H](CCNC(=O)C2CCCC2)O[C@@H]1CO,inactive
27,C[C@H]1CN([C@@H](C)CO)S(=O)(=O)c2ccc(C#Cc3cccc(F)c3)cc2O[C@H]1CN(C)S(=O)(=O)c1ccccc1F,inactive
28,C[C@@H]1CN([C@@H](C)CO)S(=O)(=O)c2ccc(C#Cc3ccc(F)cc3)cc2O[C@H]1CN(C)S(=O)(=O)c1ccc(F)cc1,inactive
29,CCC(=O)N1C[C@H]2[C@@H](c3ccccc31)[C@@H](CO)N2Cc1cc(F)ccc1F,inactive
30,C/C=C/c1ccc([C@H]2[C@@H](CO)N(CC3CCCCC3)[C@@H]2CNC(C)C)cc1,inactive

# Source: PubChem BioAssay AID720597 (Broad Institute, 2013)
